Screening results: PubChem, National Center for Advancing Translational Sciences (NCATS)
The list is not random: actives were taken first. Their share in the collection is about 10%.
hNpr1 antagonist: human Npr1 receptor antagonism | Potency, µM (doses to about 46.3 µM), for inactives: top-dose activity change, negative = inhibition, actives largely listed as inhibitors | HEK293 hNpr1 GloSensor cGMP, ANP-stimulated luminescence | 1.6% of 76,000 active | AID 1347048 | P16066; calls by dose curve; note: % is set by controls: 0 for no effect and ±100 for the full control effect; nearly all actives have a fitted effect of over 60% in size
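Compound pre-incubated 30 min at room temperature on GloSensor-loaded HEK293 cells stably carrying hNpr1 and the pGS-40F cGMP biosensor. Stimulation uses hNppA at 0.1 nM final; luminescence is taken at baseline and 20 min post-agonist.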
FLuc inh: blocks purified firefly luciferase enzyme activity; Potency, µM (titrated, usually from 115 µM), actives largely listed as inhibitors; purified P. pyralis luciferase, luminescence, biochemical; 2.5% of 76,000 active; P08659; note: % is set by controls: 0 for no effect and ±100 for the full control effect; nearly all actives have a fitted effect of over 65% in size
Target sequence (P08659 whole entry, looked up): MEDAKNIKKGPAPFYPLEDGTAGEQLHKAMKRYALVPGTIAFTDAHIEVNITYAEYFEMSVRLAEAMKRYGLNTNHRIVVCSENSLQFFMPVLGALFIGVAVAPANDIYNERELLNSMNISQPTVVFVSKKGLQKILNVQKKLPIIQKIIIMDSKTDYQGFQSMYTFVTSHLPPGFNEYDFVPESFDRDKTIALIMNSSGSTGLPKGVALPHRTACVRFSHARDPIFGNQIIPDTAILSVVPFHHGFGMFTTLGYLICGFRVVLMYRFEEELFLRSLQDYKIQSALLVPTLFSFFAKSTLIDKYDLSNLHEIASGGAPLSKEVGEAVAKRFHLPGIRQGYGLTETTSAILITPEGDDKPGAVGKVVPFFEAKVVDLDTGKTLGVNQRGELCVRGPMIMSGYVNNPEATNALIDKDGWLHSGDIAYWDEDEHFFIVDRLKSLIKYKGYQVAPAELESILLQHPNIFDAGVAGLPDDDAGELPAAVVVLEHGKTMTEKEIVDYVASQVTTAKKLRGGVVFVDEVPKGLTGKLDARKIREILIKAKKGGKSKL
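Purified 10nM P. pyralis luciferase with 10uM D-luciferin and 10uM ATP in 50mM Tris acetate pH 7.5, 10mM Mg acetate, 0.01% Tween-20, 0.05% BSA. qHTS titration; luminescence read by CCD imager.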
3T3 cytotox: cytotoxic compounds in NIH 3T3 cells; NIH 3T3 viability, CellTiter-Glo ATP luminescence, 48-72 h; Potency, µM (highest dose often 96.7 µM), for the others: at the highest dose activity change, negative = cytotoxicity, hits mostly inhibitors; 4.3% of 94,000 active; AID 1345082; note: % is set by controls: 0 for no effect and ±100 for the full control effect; nearly all actives have a fitted effect of over 55% in size
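Cytotoxicity is measured as loss of cellular ATP: NIH 3T3 cells (400/well) are exposed to compound for 48 or 72 hr at 37 °C, then CellTiter-Glo luminescence is imaged after 10 min at room temperature.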
GPT2 inh: GPT2 alanine aminotransferase inhibition; Q8TD30; Recombinant GPT2, coupled pyruvate oxidase/HRP Amplex Red fluorescence; Potency, µM (highest dose often 57.7 µM), for the others: at the top dose activity change, negative = inhibition, most hits filed as inhibitors; 0.25% of 100,000 active; note: % is set by controls: 0 for no effect and ±100 for the full control effect; nearly all actives have a fitted effect of over 60% in size
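GPT2 10ng/uL, a-KG 250uM, L-Ala 2mM, HEPES pH7.5 + 0.0001% Tween; 30 min RT. Then Amplex mix (PO/HRP/ThPP), 30 min RT dark, fluorescence. AOA 50uM used as positive control.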
HEK cytotox: cytotoxic compounds in HEK 293 cells | 6.6% of 94,000 active | HEK 293 viability, ATP luminescence (CellTiter-Glo), 48-72 h | Potency, µM (titrated, usually from 115 µM), inactives show at the top dose activity change, negative = cytotoxicity, actives largely listed as inhibitors; note: % is set by controls: 0 for no effect and ±100 for the full control effect; nearly all actives have a fitted effect of over 60% in size
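Cells seeded first (HEK 293, 250 cells/well), then compound added by pintool. Incubation ran 48 or 72 hr at 37 degree Celsius. CellTiter-Glo was added and luminescence imaged after 10 min at room temperature.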
Npr1 antag conf: confirmation of human Npr1 natriuretic peptide receptor antagonists. HEK293 hNpr1 cGMP GloSensor luminescence, ANP-stimulated. Potency, µM (series often up to 57.6 µM), without a hit: at the top dose activity change, negative = inhibition, hits mostly inhibitors. shares compounds with hNpr1 antagonist. 76% of 1,400 active; calls by dose curve; note: nearly all actives have a fitted effect of over 70% in size
NPR2 antag: selectivity test of Npr1 antagonists against human Npr2 | shares compounds with hNpr1 antagonist | HEK293 hNpr2 GloSensor cGMP luminescence, CNP-stimulated | Potency, µM (titrated, usually from 57.6 µM), inactives show at the highest dose activity change, negative = inhibition, usual class: inhibitors | 67% of 1,400 active | AID 1347046; calls by dose curve; note: nearly all actives have a fitted effect of over 70% in size
FLuc counter: inhibits firefly luciferase, false Npr1 antagonist flag; shares compounds with hNpr1 antagonist; purified FLuc enzyme, luminescence, Km substrate; Potency, µM (highest dose often 57.6 µM), for inactives: at the highest dose activity change, negative = inhibition, usual class: inhibitors; 0.7% of 1,400 active; AID 1347047; note: 0% is about no effect
GloSensor ctrl: counter-screen for Npr1 antagonists: GloSensor control cell line; shares compounds with hNpr1 antagonist; HEK293 GloSensor cGMP, SNP-stimulated, luminescence; Potency, µM (highest dose often 57.6 µM), inactives show top-dose activity change, negative = inhibition, usual class: inhibitors; 69% of 1,400 active; AID 1347051; calls by dose curve; note: % is set by controls: 0 for no effect and ±100 for the full control effect; nearly all actives have a fitted effect of over 70% in size
Numbers without * were called inactive; i = inactive; ? = inconclusive; nt = not tested or not shown; [ ] = dose if it differs, or a comment. Unless noted, calls come from the whole dose curve; as a rule, active = well fitted curve in the direction sought with a large enough effect; inconclusive = small, poorly fitted or top-dose-only effect, or another doubt; inactive = no such curve, though single readings can be large; an effect the other way counts as inactive or inconclusive. Potency is the fitted concentration of half-maximal effect.

SMILES	hNpr1 antagonist	FLuc inh	3T3 cytotox	GPT2 inh	HEK cytotox	Npr1 antag conf	NPR2 antag	FLuc counter	GloSensor ctrl
COc1cc(Cl)ccc1C(=O)NC1CCN(c2cc(C(F)(F)F)nc(C)n2)CC1	?	i	?	-4%	?	22µM*	22µM*	2%	19µM*
CCOc1ccc(C(=O)N2CCCN(c3cc(-c4ccc(OC)cc4)[nH]n3)CC2)cc1OCC	-6%	i	-2%	i	?	nt	nt	nt	nt
CSc1cccc(NC(=O)O[C@@H]2CC[C@]3(C)C(CC[C@@H](O)[C@H]3CC(=O)N3CCCC3)[C@]2(C)CO)c1 (stereo partly specified)	2%	i	?	2%	?	nt	nt	nt	nt
O=C(c1ccc(Br)cc1)N1CCN(c2cc(-c3ccc(Cl)cc3)[nH]n2)CC1	?	i	40µM*	i	45µM*	22µM*	24µM*	0%	15µM*
Cc1nn2c(c1-c1ccccc1Oc1ccccc1)N(Cc1ccc(C(=O)O)s1)CCC2	?	i	32µM*	i	32µM*	?	?	1%	?
C#CCNC(=O)c1cc(C(C)(C)C)nc2c1cnn2C	nt	nt	?	i	?	nt	nt	nt	nt
COc1ccc(Nc2cnc3ccc(-c4ccccc4OC)nn23)cc1OC	28µM*	i	?	i	?	25µM*	25µM*	?	22µM*
Cc1cnc(C(=O)N2CCC3(CC2)CC(N(Cc2ccccc2)C2CC2)CCO3)cn1 (stereo unspecified)	0%	i	?	-1%	?	nt	nt	nt	nt
CC1(COc2ccccc2)COc2ccc(C(=O)NCc3cnccn3)cc2N1 (stereo unspecified)	-2%[70.6 µM]	i	?	-10%[88.5 µM]	?	nt	nt	nt	nt
O=C(NC1CCCN(c2cc(-c3ccc(F)cc3)[nH]n2)C1)c1nccc2ccccc12 (stereo unspecified)	-2%	?	?	0%	?	nt	nt	nt	nt
CNCC(=O)N1CCC2(CC1)CN(Cc1ccccc1)CC2CO (stereo unspecified)	-15%	i	i	i	i	nt	nt	nt	nt
COc1ccc(C2(C(=O)N3CCC[C@H]3c3nc(-c4ccccc4Cl)no3)CC2)cc1	10µM*	i	?	i	?	22µM*	22µM*	0%	24µM*
O=C(c1ccc(F)c(Cl)c1)N1CCC(n2cc(-c3nc(-c4ccccc4)no3)nn2)CC1	13µM*	i	?	2%	?	24µM*	22µM*	-20%	22µM*
COCCNC(=O)CNC(=O)c1cccc(-c2ccc(SC)cc2)c1	nt	nt	-25%	-40%	?	nt	nt	nt	nt
O=C(c1ccc2[nH]ccc2c1)N1CCN(c2cc(-c3ccccc3)[nH]n2)CC1	?	i	?	-5%	?	?	?	1%	-27%
COc1ccc(C(=O)Nc2ccc(-c3noc([C@@H]4CCCN4Cc4ccc(F)cc4)n3)cn2)cc1	11µM*	i	?	1%	?	14µM*	17µM*	-22%	12µM*
O=C(C1COc2ccccc2O1)N1CCN(c2cc(-c3ccc(Cl)cc3)[nH]n2)CC1 (stereo unspecified)	?	i	?	i	45µM*	15µM*	22µM*	2%	14µM*
COc1ccc(CC(=O)N2CCC(Cc3nc(-c4ccc(OC)cc4)no3)CC2)cc1	2.8µM*	i	?	i	?	3.1µM*	3.4µM*	-2%	3.4µM*
COc1ccc(C(=O)NC2CCCN(c3cc(-c4ccc(Cl)cc4)[nH]n3)C2)c(C)c1 (stereo unspecified)	?	i	-28%	i	-29%	?	?	-2%	?
O=C(c1ccc(C(F)(F)F)cc1)N1CCN(C(=O)c2nc3cccnc3n(C3CCCC3)c2=O)CC1	nt	nt	?	2%	-22%	nt	nt	nt	nt
CCCCOc1ccc(C(=O)N2CCC[C@H]2c2nc(-c3ccc(OC)cc3)no2)cc1	?	i	?	i	25µM*	?	-26%	-16%	?
O=C(c1ccc(F)cc1)N1C[C@@H]2C[C@H](C1)c1ccc(NS(=O)(=O)c3cccc(F)c3)c(=O)n1C2	-8%	i	-16%	-18%	-15%	nt	nt	nt	nt
COC1CCN(CC2CCCCCN2C(=O)CCCc2ccccc2)CC1 (stereo unspecified)	-12%	i	?	-21%	?	nt	nt	nt	nt
O=C(c1ccoc1)N1CCCC(CN2CCCC2)CC1 (stereo unspecified)	2%	i	-11%	i	-9%	nt	nt	nt	nt
O=C(CCc1nc2ccccc2s1)N1CCCC(c2nc(C3CCOCC3)no2)C1 (stereo unspecified)	-14%	i	-26%	3%	?	-10%	2%	-7%	-4%
SMILES	hNpr1 antagonist	FLuc inh	3T3 cytotox	GPT2 inh	HEK cytotox	Npr1 antag conf	NPR2 antag	FLuc counter	GloSensor ctrl
Cc1noc(C)c1CCC(=O)NC1CCCc2c1[nH]c1c(Cl)cccc21 (stereo unspecified)	-30%	i	35µM*	-17%	?	?	?	0%	?
COCCNC(=O)c1ccc(OC2CCN(CCc3ccccc3)CC2)c(Cl)c1	11%	i	?	i	?	nt	nt	nt	nt
Cc1ccccc1-c1cnc2[nH]cc(CC(=O)NC3CCOCC3)c2c1	-17%[70.6 µM]	i	?	?	?	nt	nt	nt	nt
O=C(c1ccccc1)N1CCNc2cnc(Nc3cccc(F)c3)nc2C1	13µM*	i	?	-7%[88.5 µM]	?	13µM*	18µM*	-15%[86.2 µM]	16µM*
Cc1nc(N2CCC(C(=O)NC3CCCCCCC3)CC2)cc(C(F)(F)F)n1	10µM*	?	-37%	0%	?	7.7µM*	14µM*	1%	7.7µM*
CC(=O)N1CCN(C(=O)c2ccc3nnc(-c4ccoc4)n3c2)CC1	nt	nt	-7%	i	-1%	nt	nt	nt	nt
COc1ccccc1Nc1ncc2c(n1)CN(C(=O)c1ccccc1)CCN2	32µM*	i	?	i	?	40µM*	?	-11%[86.2 µM]	40µM*
